Data as given in PubChem BioAssay (NCATS).
Results filed as inconclusive are left out. Calls of active or inactive are those of the source. Unless noted, the call rests on the fitted dose curve; in most records, active means well fitted cell-killing curve with a large enough effect; inconclusive means small, poorly fitted or top-dose-only effect; inactive means flat fitted curve, though single readings scatter.

What was measured:
[1] = Cell Viability - LYMP2-020 (AID 986);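 further: series mostly up to about 92 µM; cells exposed to compound for 24 h at 37 °C; nearly all actives have a fitted effect of over 55% in size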
Outline: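 Acute cytotoxicity in a human lymphoblastoid line is scored as a concentration-dependent fall in cellular ATP after 24 hr at 37 C in complete medium. The positive control is tetraoctylammonium bromide, and potency is given as Hill-fit AC50.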

[2] = Cell Viability - LYMP2-022 (AID 987);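 further: cells exposed to compound for 24 hr; nearly all actives have a fitted effect of over 55% in size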
Outline: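 Acute toxicity in a human lymphoblastoid line is scored as decreased intracellular ATP after 24 hr compound treatment at 37 C. ATP is measured by CellTiter-Glo luminescence; curves are fitted with the Hill equation to give AC50.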

[3] = Cell Viability - LYMP2-024 (AID 988);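 further: cells exposed to compound for 24 hr at 37 °C; nearly all actives have a fitted effect of over 60% in size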
Outline: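 Acute toxicity is measured as concentration-dependent loss of intracellular ATP in a human lymphoblastoid line treated 24 hours at 37 C. Luciferase luminescence quantifies ATP; AC50 values come from standard Hill-equation modelling.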

[4] = Cell Viability - LYMP2-026 (AID 989);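 further: cells exposed to compound for 24 h at 37 °C; nearly all actives have a fitted effect of over 50% in size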
Outline: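 Concentration-dependent loss of intracellular ATP in human lymphoblastoid cells after 24 hr at 37 C, quantified by luciferase luminescence. AC50 derived from standard Hill equation.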

[5] = Cell Viability - LYMP1-002 - Assay at 24 hr (AID 993)
Outline: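 qHTS, LYMP1-002 lymphoblastoid, 24 h cpd, 37 C, CellTiter-Glo ATP luminescence; AC50 via Hill eq.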

[6] = Cell Viability - LYMP1-002 - Assay at 40 hr (AID 994); further: nearly all actives have a fitted effect of over 60% in size
Outline: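 Viability in the human lymphoblastoid line was measured as intracellular ATP via CellTiter-Glo after 40 hr compound exposure. Tetraoctylammonium bromide served as positive control.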

[7] = qHTS Assay for Identification of Small Molecule Inducers of Hypoxia Response (AID 2120; active means well fitted curve in the direction sought with a large enough effect in the signal ratio, with a control signal flat, not every such curve was filed as active; the % refers to the signal ratio)
Outline: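 Induction of beta-lactamase reporter activity was measured in CellSensor HRE-bla ME-180 cells after 17 h compound treatment at 37 degrees C, using CCF4 substrate and the 460nm/530nm emission ratio to derive AC50 values.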

[8] = target: Estrogen receptor (Homo sapiens) (UniProt P03372); experiment: qHTS assay for small molecule antagonists of estrogen receptor alpha signaling (AID 588513; active means well fitted curve in the direction sought with a large enough effect in the signal ratio, with a control signal flat, not every such curve was filed as active; the % refers to the signal ratio)
Outline: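 Antagonist-mode qHTS in ER-alpha-UAS-bla HEK 293 cells: compound titration, 0.5nM estradiol for 18 h, CCF4 fluorescence, Hill-derived IC50.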

[9] = target: Estrogen receptor (Homo sapiens) (UniProt P03372); experiment: qHTS assay for small molecule agonists of estrogen receptor alpha signaling (AID 588514; calls by dose curve; further: nearly all actives have a fitted effect of over 70% in size; further: potency means the concentration at half of the fitted maximal effect)
Outline: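 Reporter-gene assay. […] controls beta-lactamase in HEK 293 GripTite cells; after 18 hrs with compound, CCF4 substrate is added for 2 hrs and fluorescence is read.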

Measured: Potency

Sequence of Estrogen receptor (Homo sapiens) (P03372 whole entry, looked up): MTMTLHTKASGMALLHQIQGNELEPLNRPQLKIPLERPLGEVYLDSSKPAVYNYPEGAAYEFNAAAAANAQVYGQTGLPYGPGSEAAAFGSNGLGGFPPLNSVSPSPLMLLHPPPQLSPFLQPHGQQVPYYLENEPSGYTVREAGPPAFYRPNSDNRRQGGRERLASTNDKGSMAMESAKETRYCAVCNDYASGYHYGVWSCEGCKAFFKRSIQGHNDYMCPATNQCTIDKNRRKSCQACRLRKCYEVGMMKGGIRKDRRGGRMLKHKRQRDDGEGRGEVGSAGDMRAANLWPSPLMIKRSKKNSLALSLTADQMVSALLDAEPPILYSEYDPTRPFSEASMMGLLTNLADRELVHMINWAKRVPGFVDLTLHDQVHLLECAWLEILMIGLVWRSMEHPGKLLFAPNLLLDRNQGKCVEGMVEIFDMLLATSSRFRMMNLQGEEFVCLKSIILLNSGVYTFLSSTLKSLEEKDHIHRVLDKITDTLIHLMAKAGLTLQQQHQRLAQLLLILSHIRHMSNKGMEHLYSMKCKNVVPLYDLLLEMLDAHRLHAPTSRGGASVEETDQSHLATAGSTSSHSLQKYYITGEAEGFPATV

Cc1ccc(Cl)cc1
inactive: all assays above

C/C(C=O)=C/c1ccccc1
inactive: all assays above

CC(C)CCOC(=O)/C=C/c1ccccc1
inactive: all assays above

Nc1cccc(C(F)(F)F)c1
inactive: all assays above

COc1ccc(N)c(OC)c1
inactive: all assays above

CC=O
inactive: all assays above

Nc1ccc([N+](=O)[O-])c(N)c1
inactive: all assays above

COC(=O)CS
inactive: all assays above

CC(C)=C1CCC(C)CC1=O (configuration not stated)
inactive: all assays above

CCCCC(CC)COCC1CO1 (configuration not stated)
inactive: all assays above

C=CCOC(=O)CCCCCCCC
inactive: all assays above

Nc1cccc2c(=O)[nH][nH]c(=O)c12
inactive: all assays above

CCOc1cccc(N)c1
inactive: all assays above

C=C(C)C(=O)OCC(C)O (configuration not stated)
inactive: all assays above

C=CC(=O)NC(C)C
inactive: all assays above

Cc1ccccc1C(N)=O
inactive: all assays above

O=C1OC(=O)c2cc([N+](=O)[O-])ccc21
inactive: all assays above

Cc1cc(C)c(N)cc1C
inactive: all assays above

OC(CCl)CCl
inactive: all assays above

Oc1cccc(Nc2ccccc2)c1
active: [9] 25.1 µM
inactive: all other assays above

CCC=O
inactive: all assays above

CC(=O)c1nccs1
inactive: all assays above

C=C(C)C(N)=O
not listed: [6] | [9]
inactive: all other assays above

O=C1C=CCCC1
not listed: [2]
inactive: all other assays above

Cc1cccc2ccccc12
not listed: [4]
inactive: all other assays above

CCNS(=O)(=O)c1ccc(C)cc1
not listed: [4]
inactive: all other assays above

O=Cc1ccc(CO)o1
not listed: [9]
inactive: all other assays above

CC=C(Cl)Cl
not listed: [9]
inactive: all other assays above

O=C(O)c1cccc(Cl)c1Cl
not listed: [2] | [4]
inactive: all other assays above
